Consider six compounds from PubChem BioAssay (NCATS).

Each structure is given as a SMILES string. Values without a mark were called inactive. Records with an inconclusive call do not appear. Activity calls are given as the source filed them. The call rests on the fitted dose curve; in most records, active means well fitted curve in the direction sought with a large enough effect; inconclusive means small, poorly fitted or top-dose-only effect, or another doubt; inactive means no such curve, though single readings can be large; an effect the other way counts as inactive or inconclusive. *1 amine or outer side, *2 acyl side, *3 side chain or, on linkers, in order; H or OH if unused. Where a SMILES comes first, the peptide text is derived from it. [ ]: non-standard residue; d: D form. X5 = CC(CC(O[*:1])C(=O)[*:2])C(=O)O; NMeV = CN[CH](C(=O)O)C(C)C; NMeA = CN[CH](C)C(=O)O; βAla = NCCC(=O)O

Assay [1] deals with Zika virus NS2B-NS3 protease (linked construct). The assay is described as follows: Primary screen NINDS Rhodamine qHTS for Zika virus inhibitors (AID 1347160). Further: nearly all actives have a fitted effect of over 55% in size. On activity change, negative = inhibition: on the % scale 0 is the no-effect control and ±100 the full control effect. The method, boiled down: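 Rhodamine110-peptide cleavage (1.5 µM substrate) by 25 nM linked NS2B-NS3 enzyme at pH 8.0 (Tris, Tween 20), after 15 min RT preincubation with compounds; 15-min fluorescence change normalized to controls and Hill-fitted.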
On the technique in general: qHTS replaces the single test concentration by a dilution series.

Assay [2] deals with Calcium and integrin-binding protein 1 (Homo sapiens) (UniProt Q99828). The assay is described as follows: Primary qHTS for Identification of Calcium Integrin Binding Protein 1 (CIB1) Competitor (AID 1508620).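 Further: GST tagged CIB1 binding a fluorescein labelled alphaIIb integrin peptide tracer; top concentration of the series differs between compounds; on the % scale 0 is the no-effect control and ±100 the full control effect.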 A digest of the protocol:
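Fluorescence polarization competition: CIB1-GST (1 uM final) preincubated with compound 15 min at room temperature, then FITC-labeled alphaIIb peptide (100 nM final) added for another 15 min. Polarization read at Ex 480/Em 540.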

Assay [3] addresses Glutathione peroxidase 1 (Homo sapiens) (UniProt P07203). Briefly: Primary qHTS Assay for Inhibitors of Recombinant Selenoprotein Glutathione Peroxidase 1 (GPX1) (AID 1845191). Further: nearly all actives have a fitted effect of over 65% in size. The method, boiled down:
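GPX1 10 nM, GR 100 nM, GSH 1 mM, NADPH 0.5 mM, CHP 0.5 mM (final). 30-min cpd preincubation, RT. Ex340/Em450 read t=0, t=15 min.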

Assay [4] addresses Phospholipid hydroperoxide glutathione peroxidase GPX4 (Homo sapiens) (UniProt P36969). Briefly: Primary qHTS Assay for Inhibitors of Recombinant Selenoprotein Glutathione Peroxidase 4 (GPX4) (AID 1845192). Further: nearly all actives have a fitted effect of over 65% in size. On activity change, negative = inhibition: on the % scale 0 is the no-effect control and ±100 the full control effect. A digest of the protocol:
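qHTS, GR-coupled: GPX4 200 nM + cpd 30 min RT → GSH 1 mM, NADPH 0.5 mM, GR 100 nM → CHP 0.5 mM start; fluor 340/450 at t0 and t15 min; no-enzyme wells as control.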

The target of assay [5] is Luciferin 4-monooxygenase (Photinus pyralis) (UniProt P08659). The assay is described as follows: Primary firefly luciferase (FLuc) qHTS assay for identification of artifact compounds. (AID 1845220). Further: nearly all actives have a fitted effect of over 60% in size.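 On activity change, negative = inhibition: plate controls were DMSO vehicle for no effect and no enzyme for full effect.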 The following applies: outcome: dose series up to 54.1 µM unless noted. A digest of the protocol: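 In this counter-screen for luciferase artifacts, test compounds met substrate (10 uM each luciferin and ATP) before 10 nM enzyme started the reaction. Light output was measured 5 min later.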

The nature of assay [6]: Primary fluorescence-based thiol-reactive (MSTI) qHTS assay for identification of artifact compounds. (AID 1845221). Further: nearly all actives have a fitted effect of over 65% in size. Further: potency means the concentration at half of the fitted maximal effect.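 On activity change, negative = thiol reactive: thiol-reactive compounds lower the probe fluorescence signal.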 A digest of the protocol: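 Reactivity toward the thiol probe MSTI (4 uM) is scored by fluorescence at Ex/Em 525/598 nm after 1 h at room temperature. Acetyl-MSTI and MSTI define the activity scale.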
The test system of assay [7] is Nanoluciferase (engineered Oplophorus gracilirostris luciferase). Briefly: Primary Nanoluciferase (NLuc) qHTS assay for identification of artifact compounds. (AID 1845222).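 Further: NLuc secreted into diluted conditioned medium of S16 cells.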 The method, boiled down:
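Using secreted nanoluciferase in S16 culture medium (0.22 um filtered, 1:55 dilution), compounds were preincubated 15 min at RT. Signal was generated with Nano-Glo reagent (1:100) over 5 min.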

Assay [8] is described as follows: Primary redox qHTS assay for identification of artifact compounds. (AID 1845223).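 Further: 0% = DMSO and 100% = reference compound.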 The method, boiled down:
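Redox-cycling detection via DTT (250 uM final) oxidation coupled to Amplex Red (25 uM)/HRP (250 mU/mL) in HBSS. 15 min preincubation plus 30 min after DTT, room temperature. Ex/Em 525/598 nm; 4-parameter Hill fit against DMSO and 10 uM DA3003.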

Assay [9] has as its system HaCat. Briefly: Cytotoxic Profiling of Annotated Libraries Using Quantitative High-Throughput Screening (AID 1296008). Further: nearly all actives have a fitted effect of over 60% in size. Further: potency means the concentration at half of the fitted maximal effect. On max response: on the % scale 0 is the no-effect control and ±100 the full control effect. The following applies: Five cell lines viability, CellTiter-Glo ATP luminescence, 48-72 h; max response: hits give low values. A digest of the protocol: (§1)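 Compounds were pin-transferred onto cells and incubated 48 or 72 hr at 37 degree Celsius, 95% humidity. CellTiter-Glo was added, plates sat 10 min at room temperature, then ATP-coupled luminescence was imaged as the viability read-out.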
(ATP-based viability assays read luminescence as a measure of living cells.)

Assay [10] has as its system NIH3T3. The assay is described as above. The following applies: Five cell lines viability, CellTiter-Glo ATP luminescence, 48-72 h; max response: hits give low values. A digest of the protocol: as §1
Assay [11] relates to C33A. The assay is described as follows: Primary qHTS to identify gynecologic anti-cancer compounds using libraries of approved drugs and bioactive compounds (AID 1345084). Further: on the % scale 0 is the no-effect control and ±100 the full control effect; nearly all actives have a fitted effect of over 55% in size. The following applies: Gynecologic cancer cell panel viability, ATPlite luminescence, 48 h; series mostly up to 57.5 µM. A digest of the protocol:
(§2)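 Measured: luminescence after ATPlite addition (15 min, RT). Exposure: 48 h, 37 C, 5% CO2.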

In assay [12] the test system is CAOV3. The assay is described as above. The following applies: Gynecologic cancer cell panel viability, ATPlite luminescence, 48 h; series mostly up to 57.5 µM. A digest of the protocol: as §2
Assay [13] deals with CASKI. The assay is described as above. The following applies: Gynecologic cancer cell panel viability, ATPlite luminescence, 48 h; series mostly up to 57.5 µM. The method, boiled down:
as §2

Assay [14] deals with Es-2. The description is as above. The following applies: Gynecologic cancer cell panel viability, ATPlite luminescence, 48 h; series mostly up to 57.5 µM. A digest of the protocol:
as §2

The test system of assay [15] is Hek293T. Described as above. The following applies: Gynecologic cancer cell panel viability, ATPlite luminescence, 48 h, control line for the selectivity index; series mostly up to 57.5 µM. A digest of the protocol: as §2
The test system of assay [16] is JEG-3. The assay is described as above. The following applies: Gynecologic cancer cell panel viability, ATPlite luminescence, 48 h; series mostly up to 57.5 µM. The method, boiled down:
as §2

The test system of assay [17] is OV90. Described as above. The following applies: Gynecologic cancer cell panel viability, ATPlite luminescence, 48 h; series mostly up to 57.5 µM. The method, boiled down:
as §2

Assay [18] concerns PA-1. The assay is described as above. The following applies: Gynecologic cancer cell panel viability, ATPlite luminescence, 48 h; series mostly up to 57.5 µM. A digest of the protocol: as §2
The subject of assay [19] is Tov-21-G. The description is as above. The following applies: Gynecologic cancer cell panel viability, ATPlite luminescence, 48 h; series mostly up to 57.5 µM. A digest of the protocol: as §2
Assay [20] deals with Tov112D. Described as above. The following applies: Gynecologic cancer cell panel viability, ATPlite luminescence, 48 h; series mostly up to 57.5 µM. The method, boiled down: as §2

Sequence of Calcium and integrin-binding protein 1 (Homo sapiens) (Q99828 whole entry, looked up): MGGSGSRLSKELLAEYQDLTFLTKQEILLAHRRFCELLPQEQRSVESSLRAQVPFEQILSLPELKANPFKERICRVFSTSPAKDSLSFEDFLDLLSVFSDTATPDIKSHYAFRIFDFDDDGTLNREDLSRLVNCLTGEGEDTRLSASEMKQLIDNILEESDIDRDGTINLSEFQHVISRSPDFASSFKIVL
Sequence of Glutathione peroxidase 1 (Homo sapiens) (P07203 whole entry, looked up): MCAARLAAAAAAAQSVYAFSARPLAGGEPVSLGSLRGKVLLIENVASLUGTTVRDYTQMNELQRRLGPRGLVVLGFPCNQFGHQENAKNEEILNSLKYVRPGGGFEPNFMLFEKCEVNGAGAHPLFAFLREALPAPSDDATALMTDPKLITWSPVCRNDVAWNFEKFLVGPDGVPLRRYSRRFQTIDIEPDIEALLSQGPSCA
Sequence of Phospholipid hydroperoxide glutathione peroxidase GPX4 (Homo sapiens) (P36969 whole entry, looked up): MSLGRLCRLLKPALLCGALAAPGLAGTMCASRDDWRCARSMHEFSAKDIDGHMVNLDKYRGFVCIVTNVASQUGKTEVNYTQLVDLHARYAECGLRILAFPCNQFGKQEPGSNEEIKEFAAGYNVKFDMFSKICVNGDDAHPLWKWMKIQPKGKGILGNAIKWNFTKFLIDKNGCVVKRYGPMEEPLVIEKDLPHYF

With `CCC(C)C1NC(=O)C2CCCN2C(=O)C(CC(C)C(=O)O)OC(=O)CCNC(=O)C(C)N(C)C(=O)C(C(C)C)N(C)C1=O` (centres undefined) (cyclo([X5]PI[NMeV][NMeA][βAla]); configuration not given here), the Potency result in [1], in assay [2], in [3], in [4], in assay [6] and in assay [7] was “inactive” in each case. For the same compound, the Potency result in [8], in assay [11], in assay [12], in assay [13], in assay [14] and in assay [15] was “inactive” each time. For the same compound, the Potency entry in assay [16], in assay [17], in assay [18], in [19] and in assay [20] was “inactive” throughout. Further, the outcome in assay [5] was inactive. Moreover, the max response in [9] was 4.66%; in assay [10], 3.88%.

For `CC1=CC2/C=C(\C)CCC(O)C(O)/C=C/C(=O)OC23C(=O)NC(CC(C)C)C3C1C` (centres undefined), the Potency result in [1], in assay [2], in [3], in assay [4], in [6] and in assay [7] was “inactive” each time. The Potency entry in assay [8], in assay [11], in assay [12], in [13], in assay [14] and in [15] was “inactive” throughout. The Potency entry in assay [16], in assay [17], in assay [18], in [19] and in assay [20] was “inactive” each time. For the same compound, the result in [5] and in assay [9] was inactive. Moreover, in [10], the max response is -15.3%.

With `CC1CCCC(O)CCC/C=C/c2cc(O)cc(O)c2C(=O)O1` (centres undefined), the Potency result in [2], in [4], in assay [7], in assay [8], in [12] and in assay [13] was “inactive” in each case. For the same compound, the Potency result in assay [14], in [15], in [16], in [17], in assay [18] and in [19] was “inactive” each time. Besides, the Potency entry in assay [20] was “inactive”. Besides, the compound was classed as inactive in [5]. Further, the Potency is 1.85 µM (active) in assay [6] and 8.05 µM (active) in [10]. In assay [9], the max response was 0.224%.

Regarding `Cc1cccc(NC(=O)NC2N=C(c3ccccc3)c3ccccc3N(CC(=O)c3ccccc3C)C2=O)c1` (centres undefined), the Potency entry in [1], in [2], in assay [4], in assay [6], in assay [7] and in assay [8] was “inactive” in each case. Besides, the Potency result in assay [11], in assay [13], in assay [14], in assay [15], in [16] and in [17] was “inactive” each time. Moreover, the Potency entry in [18], in assay [19] and in assay [20] was “inactive” each time. Also, the compound was classed as inactive in assay [5], in assay [9] and in [10].

In the case of `CC12Cc3cn[nH]c3C=C1CCC1C2CCC2(C)C1CCC2(C)O` (centres undefined), the Potency result in assay [1], in [2], in assay [3], in [4], in assay [6] and in [7] was “inactive” each time. In addition, the Potency entry in assay [8], in assay [11], in [12], in [13], in assay [14] and in assay [15] was “inactive” in each case. Besides, the Potency result in assay [16], in [17], in assay [18], in [19] and in assay [20] was “inactive” in each case. The result in [5] was inactive. Moreover, the max response in [9] is -0.609%; in [10] it was -0.979%.

As to `C/C=C(\C)C(=O)OC1C2C3(C)CCC(OC4CC(OC)C(OC5OC(C)C(O)C(OC)C5O)C(C)O4)CC3CCC23OC32CCC(C(C)=O)C2(C)C1OC(=O)/C(C)=C/C` (centres undefined), the Potency entry in assay [1], in assay [2] and in assay [3] was “inactive” each time. Also, the activity change, negative = inhibition in assay [5] was 0.886% [at 11.6 µM]. The activity change, negative = thiol reactive in assay [6] is 84.6% [at 11.5 µM]. Further, in assay [7], the activity, negative = inhibition is 2.09% [at 11.6 µM]. In assay [8], the redox activity (% of DA3003) is 18.3% [at 11.5 µM]. Besides, in assay [9], the result was inactive. The max response in [10] is -16.5%. Further, the activity change, negative = cytotoxicity is 10.6% [at 11.6 µM] in assay [11]; 0.328% [at 11.6 µM] in assay [12]; -3.16% [at 11.6 µM] in assay [13]; -0.14% [at 11.6 µM] in [14]; 2.72% [at 11.6 µM] in assay [15]; 7.67% [at 11.6 µM] in assay [16]. Moreover, the activity change, negative = cytotoxicity in [17] was 2.67% [at 11.6 µM]; in [18] it was 2.59% [at 11.6 µM]; in assay [19], -0.804% [at 11.6 µM]; in assay [20], -1.3% [at 11.6 µM].
